We go through 65 compounds from PubChem BioAssay AID615 (Sanford-Burnham Center for Chemical Genomics, 2007).

The campaign covered roughly 21,000 compounds. Fewer than 10 were called active.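 How the source made its calls: active means inhibition above 50% at the 20 µM single-dose screen; inactive means the rest.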 The list is a sample of the results.

Chain of Alkaline phosphatase, tissue-nonspecific isozyme (Homo sapiens) (P05186 whole entry, looked up): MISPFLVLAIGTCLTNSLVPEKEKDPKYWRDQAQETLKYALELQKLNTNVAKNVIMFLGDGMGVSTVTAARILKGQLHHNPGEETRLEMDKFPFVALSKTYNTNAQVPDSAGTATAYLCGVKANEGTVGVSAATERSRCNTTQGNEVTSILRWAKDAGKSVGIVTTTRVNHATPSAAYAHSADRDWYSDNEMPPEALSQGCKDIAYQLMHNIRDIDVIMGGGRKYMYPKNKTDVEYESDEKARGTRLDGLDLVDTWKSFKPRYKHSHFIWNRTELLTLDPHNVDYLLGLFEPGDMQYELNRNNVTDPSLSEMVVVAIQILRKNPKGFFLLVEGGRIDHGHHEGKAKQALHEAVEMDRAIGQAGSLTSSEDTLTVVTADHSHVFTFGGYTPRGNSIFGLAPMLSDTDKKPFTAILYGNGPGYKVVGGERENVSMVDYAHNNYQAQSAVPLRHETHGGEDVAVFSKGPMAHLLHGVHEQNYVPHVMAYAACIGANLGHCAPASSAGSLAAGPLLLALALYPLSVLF

The assay concerns the target Alkaline phosphatase, tissue-nonspecific isozyme (Homo sapiens) (UniProt P05186). In words: blockers of alkaline phosphatase TNAP catalysis – biochemical, colorimetric, p-nitrophenol readout, primary screen (AID 615).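 Further: 0% = DMSO only wells and 100% = 1 mM levamisole wells.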 As to conditions: purified TNAP, pNPP hydrolysis, absorbance 405 nm; at 20 µM; active compounds read high.
Broadly, the inhibition is the change of the read-out against control, counted positive when it falls. Consider `COC(=O)c1ccccc1NC(=O)CN(Cc1ccccc1)S(C)(=O)=O`, for which the inhibition was 6% (inactive). As for `CCCc1nc2ccccc2c(C(=O)OCc2nnc(-c3cc(OC)c(OC)c(OC)c3)o2)c1CC`, the figure is 1.2% (inactive); as for `CCOC(=O)c1cc2occc2n1CC(=O)NC1CCC(C)CC1` (stereo not given), 5.1% (inactive).

For the compound `CCOc1cccc(=O)c2c(C)n(CC3CCCO3)c(C)c12` (stereo not given), the inhibition is -12.4% (inactive). As for `O=C(NC1CC2CCCC(C1)N2C(=O)N1CCCCC1)C1CCCCC1` (stereo not given), the figure is 4.8% (inactive); as for `CCOC(=O)C1C(=O)NC(N2CCN(c3ccccc3)CC2)=NC1c1ccco1` (stereo not given), 2.1% (inactive).

With `CCN(Cc1cc2cc(C)ccc2[nH]c1=O)S(=O)(=O)c1ccccc1`, the inhibition is 6.4% (inactive). For `O=C(NCCCCO)C(F)(F)C(F)(F)C(F)(F)C(=O)NCCCCO`, the inhibition was 4.2% (inactive). Take `Cc1cc(N2C(=O)C(=O)/C(=C(/O)c3ccccc3)C2c2cccc(Br)c2)no1` (stereo not given): the inhibition is 0.9% (inactive). Regarding `CN(c1nc2ccccc2n2c(-c3ccco3)nnc12)S(=O)(=O)c1ccccc1`, the inhibition was 4.7% (inactive). In the case of `CC(=O)c1cccc(NC(=O)N2CCCC2C(=O)NCCC(C)C)c1` (stereo not given), the inhibition is 7.2% (inactive). With `Cc1ccc(F)cc1NC(=O)c1cccc(N(C)C)c1` the figure was 5% (inactive); with `CC1=C2C(=O)OC(c3ccoc3)C2(C)CCC1` (stereo not given), 0% (inactive); with `CCOC(=O)CSc1nnc(-c2ccco2)n1C`, 3% (inactive). As for `Cc1ccc(C(=O)OCC(=O)NCc2ccc3c(c2)OCO3)s1`, the figure is 3.6% (inactive). Turning to `Cc1ccc(S(=O)(=O)N2CCC(C(=O)OCC(=O)N3CC(=O)Nc4ccccc43)CC2)cc1`, the inhibition is 5.7% (inactive).

As for `CCCCCNC(=O)Cc1ccc(OC)cc1`, the inhibition was 2.1% (inactive). As for `Cc1nc(NCc2ccccc2)c(C(N)=O)c2c1COC(C)(C)C2`, the figure is 3% (inactive); as for `CC(=O)N(Cc1cccs1)C1CCOC(C)(C)C1` (stereo not given), 2.9% (inactive); as for `CSc1nc(O)c(Cc2ccccc2)c(=O)[nH]1`, 0.9% (inactive). `CC(C)C(NC(=O)c1cccc(S(=O)(=O)N2CCOCC2)c1)C(=O)NCCc1ccccn1` (stereo not given): the inhibition was 4.3% (inactive). With `CSCCC1NC2(C(=O)Nc3ccc(Cl)cc32)[C@@H]2C(=O)N(C3CCCC3)C(=O)[C@H]12` (stereo not given in full) the figure was 7.3% (inactive); with `Cc1cnc(NC(=O)CSc2nnc(-c3ccc(Cl)cc3Cl)n2N)s1`, -1.5% (inactive). Consider `COc1ccc(-c2c3c(=O)n(C)c(=O)n(C)c3cn2NC(C)=O)cc1`, for which the inhibition is 3.2% (inactive). `CCSC1=C(C#N)C(=O)n2c1cc1c2CCCC1`: the inhibition is 1.7% (inactive). As for `Cc1cc(C(=O)N2CCN(c3ccccn3)CC2)c(C)o1`, the figure is 6% (inactive); as for `COc1cccc(-c2nnc(N(C)C(=O)c3ccno3)s2)c1`, 2.3% (inactive); as for `CC(=O)N1CSCC1C(=O)O` (stereo not given), 8.6% (inactive). As for `COc1ccc(O)c(C=Nc2cc(C)on2)c1`, the figure is 5.7% (inactive); as for `O=C1CSC(=O)N1CCOCCN1C(=O)CSC1=O`, 4.8% (inactive). As for `COc1ccc(C2CC(c3ccc(C)cc3)Nc3nc(N)nn32)cc1` (stereo not given), the figure is 3.3% (inactive); as for `CC1(C)CC(=O)C(C2=NC(C)(C)Cc3ccccc32)=C(O)C1`, -1% (inactive); as for `CCn1c(SCC(=O)NCc2ccco2)nnc1-c1ccc(N)cc1`, 0.2% (inactive). Consider `CCOc1cc(C)c(Cl)cc1S(=O)(=O)n1nnc2ccccc21`, for which the inhibition was 3.6% (inactive). With `CC1CCCN(C(=O)Cn2c(=O)oc3ccccc32)C1` (stereo not given) the figure was 3.7% (inactive); with `O=C(Nc1c(Cl)cccc1Cl)C1CCC1`, 3.6% (inactive); with `Cc1cc(C)nc(SCc2ccccc2C#N)n1`, 1.7% (inactive). With `COc1ccccc1Nc1ncc(C(C)=O)c(C)n1` the figure was 1.9% (inactive); with `O=C(O)CN(Cc1ccco1)S(=O)(=O)c1ccccc1`, 0% (inactive); with `CCC(=O)Nc1ccc(C(=O)Nc2ccc3c(c2)C(=O)N(CC2CCCO2)C3=O)cc1` (stereo not given), 3.2% (inactive). For `CCCc1cc(=O)n2[nH]c(SCc3ccccc3)nc2n1`, the inhibition is 4.4% (inactive). As for `N#Cc1nc(-c2ccc(OCc3ccccc3)cc2)oc1NCCCN1CCOCC1`, the figure is 4% (inactive); as for `O=S(=O)(NCc1cccnc1)c1ccc(Br)s1`, 2.9% (inactive). With `Cc1ccc(C(=O)N2CCN(C3CCCCC3)CC2)s1`, the inhibition was 2.5% (inactive). Turning to `COC(=O)c1cc(NC(=O)CN2CCC(C(N)=O)(N3CCCCC3)CC2)cc(C(=O)OC)c1`, the inhibition was -6.8% (inactive). Take `COc1cccc(NC(=O)c2ccccc2SC)c1`: the inhibition is 0.3% (inactive). With `COC(=O)c1ccc2c(c1)S(=O)(=O)NC(=NCCCN1CCOCC1)S2`, the inhibition was 3.7% (inactive). With `O=C(c1ccco1)N(Cc1nc2ccccc2c(=O)[nH]1)C1CCCC1` the figure was -5.2% (inactive); with `Cc1ccccc1OCCC(=O)Nc1c(C)n(C)n(-c2ccccc2)c1=O`, 0% (inactive); with `Cc1cc(C)c(C(=O)CN2C(=O)CCC2=O)cc1C`, 5% (inactive).

With `O=S(=O)(c1ccccc1)N(CC(O)CN1CCCCC1)c1ccccc1` (stereo not given), the inhibition is -1.4% (inactive).

`COC(=O)c1ccccc1NC(=O)c1ccccc1NS(C)(=O)=O`: the inhibition is 8.2% (inactive). As for `COC(=O)c1cc(Cl)c(NC(=O)c2ccco2)cc1OC`, the figure is -4.4% (inactive); as for `COc1cc(OC)cc(C(=O)Nc2ncc3c(n2)CC(C)(C)CC3=O)c1`, 3.1% (inactive).

For the compound `CC1CCCCC1NC(=O)CSc1nnc(N)s1` (stereo not given), the inhibition is 0% (inactive). As for `COc1ccc(CNC(=O)c2cc3c(=O)n4ccccc4nc3n(CC3CCCO3)c2=N)cc1` (stereo not given), the figure is 0.4% (inactive); as for `COc1c(F)c(F)c(-c2csc(N)n2)c(F)c1F`, 1% (inactive). With `COC(=O)c1cccc(NC(=O)CSc2nc(C)cc(=O)[nH]2)c1` the figure was 6.2% (inactive); with `CC(NCCO)C(=O)C12CC3CC(CC(C3)C1)C2` (stereo not given), 6.7% (inactive); with `CCn1nc(NC(=O)c2ccco2)c2cc3ccc(C)cc3nc21`, 4.2% (inactive). With `COc1ccc(CNC2CCCCC2)cc1` the figure was 3.7% (inactive); with `CC(C)[C@H](NC(=O)Nc1ccc(S(N)(=O)=O)cc1)C(=O)O`, 4.9% (inactive); with `O=S(=O)(NCc1ccc2c(c1)OCO2)c1cccc2nsnc12`, 5.8% (inactive). Take `Cc1ccc(S(=O)(=O)N2CCOCC2)cc1C(=O)NCc1ccc(F)cc1`: the inhibition is 0% (inactive). With `O=C(NCC1CCCO1)C(C(=O)c1ccccc1)n1cc(Cl)ccc1=O` (stereo not given) the figure was 6.1% (inactive).
